# Screens (PubChem BioAssay)
# Hits are enriched below; roughly 2.6% of the tested compounds scored in any of these assays.
# Bim-Mcl-1 – disrupts Bim peptide binding to human Mcl-1; 0.1% of 190,000 active; inhibition, % at 10 µM; Bead-based flow cytometry, Bim peptide-Mcl-1 binding; AID 1009; in the data active means inhibition above about 40%;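 further: 0% = no compound tracer wells and 100% = peptide blocker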
# Target sequence (Q07820 whole entry, looked up): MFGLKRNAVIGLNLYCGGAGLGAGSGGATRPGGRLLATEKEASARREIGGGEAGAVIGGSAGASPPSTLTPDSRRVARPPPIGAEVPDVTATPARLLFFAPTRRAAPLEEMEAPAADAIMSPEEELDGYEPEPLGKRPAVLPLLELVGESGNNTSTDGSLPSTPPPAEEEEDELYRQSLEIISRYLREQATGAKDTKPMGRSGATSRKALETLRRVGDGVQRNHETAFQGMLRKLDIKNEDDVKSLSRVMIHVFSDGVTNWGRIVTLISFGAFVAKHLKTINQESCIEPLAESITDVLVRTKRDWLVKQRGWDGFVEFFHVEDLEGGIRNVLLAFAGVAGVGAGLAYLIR
# Mcl1 Noxa PPI – disrupts binding of human Mcl-1 to Noxa peptide; TR-FRET Mcl-1/Noxa peptide binding, 2 h; Q07820; 1.5% of 220,000 active; AID 1022; inhibition, % at 21.7 µM;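 active means compounds that cut the protein-peptide binding signal by more than 50% relative to plate controls in a single-dose test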;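 further: His-tagged Mcl-1 with rhodamine Noxa BH3 peptide and terbium anti-His antibody; 0% = Mcl-1 plus Noxa peptide wells and 100% = peptide-only wells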
# MCL1 BIM primary – MCL1-BIM-BH3 interaction inhibition (human); 0.68% of 320,000 active; inhibition, % at 10.9 µM; AID 2057; GST-MCL1 / FITC-Bim-BH3 fluorescence polarization; Q07820;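 active means inhibition above the mean inhibition of all tested compounds plus 3 SD, set per campaign, cut at about 40% in these data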;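 further: 0% = DMSO wells and 100% = unlabeled Bim-BH3 peptide control; higher means more loss of mP so more displacement of Bim peptide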
# 14-3-3 Bad PPI – disrupts binding of bovine 14-3-3 zeta to phospho-Bad peptide | inhibition, % at 21.7 µM | TR-FRET 14-3-3zeta/Dy647-pBad peptide displacement, 1 h | 0.71% of 220,000 active;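 active means inhibition above about 70%, limit read from the data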;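 further: 0% = full 14-3-3 plus peptide FRET controls and 100% = background without 14-3-3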
# Target sequence (P63103 whole entry, looked up): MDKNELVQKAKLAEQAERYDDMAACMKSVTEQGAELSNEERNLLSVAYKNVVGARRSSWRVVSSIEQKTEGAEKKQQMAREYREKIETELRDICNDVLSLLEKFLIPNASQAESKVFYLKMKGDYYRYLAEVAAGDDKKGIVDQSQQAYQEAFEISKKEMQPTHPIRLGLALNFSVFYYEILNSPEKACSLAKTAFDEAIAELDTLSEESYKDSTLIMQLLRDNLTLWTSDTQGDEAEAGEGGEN
# Mcl1-Bid inh – Mcl-1/Bid interaction inhibition; TR-FRET Mcl-1/Bid-Dy647 peptide binding, 1536-well; inhibition, % at 21.7 µM; 0.97% of 220,000 active;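 active means compounds that cut the binding signal by more than half at the single screening dose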;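 further: His-tagged Mcl-1 with europium anti-His antibody binding Bid BH3 peptide; 0% = Mcl-1 plus peptide wells and 100% = peptide-only wells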
# eIF4E 4G PPI – inhibitors of eIF4E and eIF4G interaction in translation initiation; TR-FRET eIF4E-eIF4GI(517-606) binding, 2 h; P63073+Q04637; inhibition, % at 21.7 µM; 0.37% of 220,000 active;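 active means inhibition above about 30%, limit read from the data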;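 further: 0% = full FRET control wells and 100% = background wells lacking eIF4GI fragment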
# * marks the source's active call; other numbers are inactive results; . = no result shown; [ ] = dose if it differs, or a comment.
SMILES,Bim-Mcl-1,Mcl1 Noxa PPI,MCL1 BIM primary,14-3-3 Bad PPI,Mcl1-Bid inh,eIF4E 4G PPI
Cc1cccc(-n2cnc(C(=O)NC3CCCCCC3)c2)n1,-3,6,0,4,7,30*
O=C(Nc1cnn(C23CC4CC(CC(C4)C2)C3)c1)c1cnn2c(C(F)(F)F)cc(-c3ccco3)nc12,0,31,-2,77*,79*,7
COc1cc(C(=O)O[C@H]2C/C(C)=C/CC[C@@]3(C)O[C@@H]3[C@H](O)[C@@H]2C(C)C)cc(OC)c1OC,.,.,1,.,.,.
COc1ccccc1NS(=O)(=O)c1ccc(C(=O)OCC(=O)NCc2ccco2)cc1,0,55*,-11,0,-23,-14
NC(=O)c1ccc(NC(=O)COC(=O)CCN=C2NS(=O)(=O)c3ccccc32)cc1,.,.,-5,.,.,.
Cc1cc(C)cc(C(=O)NCC(=O)OCC(=O)N2c3ccccc3NC(=O)C2(C)C)c1,16,54*,27,7,-24,14
CSc1nc2c(c(=O)[nH]1)C(c1cccs1)C1=C(CCCC1=O)N2 (configuration not stated),-4,7,9,8,-42,4
Nc1nc2ccc([N+](=O)[O-])c(N)c2s1,0,54*,26,4,-54,17
OCCCc1nc2n(n1)C(c1ccccc1)C=C(c1ccccc1)N2 (configuration not stated),-1,7,28,5,-26,0
CC(C)(C)c1ccc(C(=O)NCCC(=O)Nc2cc(Cl)ccc2N2CCOCC2)cc1,.,.,-25,.,.,.
O=C(Nc1cc2c(oc1=O)CCCC2=O)c1ccc(Cl)cc1,-1,57*,31,-1,-66,24
Cc1ccc(-c2nnc(N(C)C(=O)C3CCCO3)s2)cn1 (configuration not stated),0,13,6,75*,7,0
Cc1ccc(NC(=O)COc2cccc(Oc3ccccc3)c2)cc1S(=O)(=O)N1CCOCC1,.,.,0,.,.,.
CC(=O)Oc1ccc(NC(=O)CSc2ccccc2)cc1,0,75*,2,-5,8,-8
O=C(c1cccc(C(=O)N2CCN(c3ncccn3)CC2)c1)N1CCN(c2ncccn2)CC1,-6,-15,3,-13,-10,6
COC(=O)COc1ccccc1C(N)=O,0,7,6,-9,-6,-2
O=C(O)c1cccc(NC(=S)N/N=C/c2ccccc2OCc2cccc(Br)c2)c1,-3,56*,.,24,-38,3
CC(C)(C)NC(=O)c1ccc2nsnc2c1,-4,2,6,90*[fluorescence artefact?],2,5
COc1ccc(/C=N/n2c(-c3cccs3)n[nH]c2=S)cc1,-1,20,-22,-11,-108,33*
O=C(CC1Nc2cccc3cccc(c23)NC1=O)Nc1ccccc1 (configuration not stated),-4,54*,30,2,-48,8
Cc1cc(C)c(NC(=O)CNC(=O)CN(C)Cc2ccc(Br)s2)c(C)c1,.,.,3,.,.,.
COc1cccc2[nH]c3c(N4CCC(C)CC4)ncnc3c12,3,27,-5,-8,-5,-20
COc1ccc2nc(NC(=O)Cn3cnc4ccccc4c3=O)sc2c1,.,-58,-22,43,18,1
Cc1cc(N(CCO)CCO)ccc1C(c1ccc(N(CCO)CCO)cc1C)c1ccccc1Cl,1,101*,23,3,57*,8
COc1ccc(C(=O)Nc2cccc(-c3cc4ccccc4oc3=O)c2)cc1[N+](=O)[O-],-1,56*,10,75*[fluorescence artefact?],87*,6
SMILES,Bim-Mcl-1,Mcl1 Noxa PPI,MCL1 BIM primary,14-3-3 Bad PPI,Mcl1-Bid inh,eIF4E 4G PPI
O=c1oc2ccccc2c(Nc2ccc3ccccc3c2)c1[N+](=O)[O-],0,67*,4,64,39,-2
COc1ccccc1N(C(=O)c1snc(C(N)=O)c1N)C(C(=O)NC1CCCC1)c1ccc2ncccc2c1 (configuration not stated),.,.,5,.,.,.
O=[N+]([O-])c1cc(Cc2ccccc2)cc(C=Nc2ccc(N3CCOCC3)cc2)c1O,2,28,27,6,-17,7
COc1ccc(/C=C(\CC(=O)O)c2nc3ccccc3s2)cc1O,0,25,0,-25,-3,-2
Cc1nc(NC(=O)c2ccccc2)sc1-c1csc(NCc2ccco2)n1,-2,61*,-12,-2,-12,2
O=C(Cn1cnc2ccccc21)N/N=C/C(Br)=C/c1ccccc1,-4,19,-3,28,20,0
O=C(/C=C/NCc1cccnc1)c1ccc(-c2ccccc2)cc1,.,.,-16,.,.,.
COc1ccc(C2=NS(=O)(=O)N(C)C(C(=O)Nc3ccc(C(C)=O)cc3)=C2)cc1OC,.,.,7,.,.,.
CN(C)CCNc1nc2sc3c(c2c(=O)n1-c1ccc(F)cc1)CCCCC3,.,15,4,5,-21,1
Cc1cc(C(=O)O)ccc1-c1ccc(/C=C2\NC(=O)N(Cc3ccccc3Cl)C2=O)o1,1,61*,29,20,-16,5
CN1CCN(CCCC(=O)c2ccc(F)cc2)CC1,0,13,4,86*,-1,10
CCC1(C)CC(C(CC(=O)O)c2ccc(C)cc2)CCO1 (configuration not stated),-1,4,7,-15,-16,-2
Fc1cccc(F)c1/C=C/c1ccc2ccccc2n1,0,12,-8,14,23,4
COc1ccc(OC)c(-n2c(C)ccc2-c2ccc(S(C)(=O)=O)cc2)c1,1,12,4,-2,-67,-2
CC(=O)c1cccc(OCc2cc(C(=O)NCc3nc(C)c(C)s3)no2)c1,.,.,-3,.,.,.
CCC(C)[C@H](Nc1nc(-c2ccccc2)nc2c1oc1ccccc12)C(=O)O (some centres not stated),0,15,4,-1,-2,1
[O-]c1c[n+](-c2ccccc2)no1,.,-4,1,0,-7,-2
Cc1ccc(NC(=S)Nc2cccc(-c3n[nH]c(=S)o3)c2)cc1,.,59*,0,-7,-18,-1
C=C(C)C(=O)Nc1cccc(C2=NOC3(C2)C[C@H](C(N)=O)N(C(=O)c2ccccc2)C3)c1 (some centres not stated),.,61*,-9,29,-70,3
COc1ccc(CCNC(=O)CN2C(=O)COc3ccc(S(=O)(=O)N4CCOCC4)cc32)cc1OC,.,.,-6,.,.,.
O=C(CSc1nc2ccsc2c(=O)n1Cc1ccc(C(=O)O)cc1)NCC1CCCO1 (configuration not stated),73*,14,4,0,18,1
Cc1cccc(Cn2c(N3CCc4ccccc4C3)nc3c2c(=O)[nH]c(=O)n3C)c1,1,63*,0,21,1,-10
CCOc1ccc(N2CC(C(=O)NNC(=O)c3ccc(Br)cc3)CC2=O)cc1 (configuration not stated),.,.,-3,.,.,.
COc1ccccc1NC(=O)COc1cc(Br)c(CNCCCN2CCOCC2)cc1OC,2,43,1,59,89*,1
COc1ccc(S(=O)(=O)N(c2onc(C)c2Cl)S(=O)(=O)c2ccc(OC)c(OC)c2)cc1OC,2,3,6,78*,11,-2
COc1ccc(-c2csc(NC(=O)C3=COCCO3)n2)c(OC)c1,.,.,-8,.,.,.
